Results as given in ChEMBL document CHEMBL4513146, “CO-ADD screening of Karazin Kharkiv National University (Ukraine) compounds”.
Entries with a potency or affinity are not part of this list.

Key:
Staphylococcus aureus = settings: Concentration 32 ug.mL-1;; ASSAY_TEST Inhibition of Bacterial Growth; detection method Absorption (OD600); MEDIA CAMHB; plate type 384well; NBS; CORNING #3640; time 18 hr
Escherichia coli = settings: Concentration 32 ug.mL-1;; ASSAY_TEST Inhibition of Bacterial Growth; detection method Absorption (OD600); MEDIA CAMHB; plate type 384well; NBS; CORNING #3640; time 18 hr

SMILES	Inhibition (Staphylococcus aureus) [%]	Inhibition (Escherichia coli) [%]
Cc1cc2nn(CC(=O)Nc3cc(F)ccc3F)c(=O)n2c(Nc2ccc(F)c(C)c2)n1	-14.31	0.42
Cc1cccc(N(Cc2ccccc2)S(=O)(=O)c2cccn3c(C)nnc23)c1	19.49	-3.05
Cc1ccc(-c2ccc3nn(CC(=O)N4CCN(c5ccc(F)cc5)CC4)c(=O)n3n2)cc1C	-6.93	-8.27
CCc1ccccc1Sc1nccn2c(=O)n(CC(=O)Nc3ccc(C)cc3)nc12	2.48	-9.52
O=c1n(Cc2ccc3c(c2)OCO3)nc2c(S(=O)(=O)N3CCCCC3)cccn12	10.75	1.46
O=C(CSc1nnc2c(=O)n(-c3ccccc3)ccn12)NCc1ccc(Cl)cc1	9.66	-0.23
O=c1c2nn(Cc3cccc(Cl)c3)c(=O)n2ccn1-c1ccccc1	0.94	-5.32
CCc1nnc2c(S(=O)(=O)N(Cc3ccc(OC)c(F)c3)c3ccccc3)cccn12	14.47	1.05
O=C(Cn1nc2nc(Nc3ccc(F)cc3)ccn2c1=O)N1CCCC1	-4.71	-12.03
COc1ccc(NC(=O)c2ccc3nn(CC(=O)Nc4ccc5c(c4)OCCO5)c(=O)n3c2)cc1	0.27	-8.29
COc1cccc(-n2ccn3c(SCC(=O)N4CCN(c5ccccc5F)CC4)nnc3c2=O)c1	12.37	-5.42
COc1ccc(N2CCN(C(=O)Cn3nc4c(Oc5ccccc5)nccn4c3=O)CC2)cc1	16.39	4.58
